Consider three molecules from PubChem BioAssay.

Calls of active or inactive are those of the source.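 Rule for the calls: active = normalized viability below 100% at a tested concentration; inactive = the rest.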

The nature of the first assay: drug combination growth inhibition, ovarian cancer – cell-based, oncology-focused library, rucaparib conditional, profiling panel (AID 1508598). The note with it: patient-derived ovarian cancer cells, CellTiter-Glo viability, 144 h; at 0.0195 µM; OCI-C5x cells; without rucaparib; active compounds read low. Background: Cellular ATP, detected with luciferase, serves as a proxy for viable cell number.
Broadly, the viability is the share of living cells, or the viability signal relative to a control. Regarding `CC(C)[C@@]12O[C@@H]1[C@@H]1O[C@]13[C@]1(O[C@@H]1C[C@@H]1C4=C(CC[C@@]13C)C(=O)OC4)[C@@H]2O`, the viability was 8.03% (active).

On to `C/C(=C\c1csc(C)n1)[C@H]1C[C@@H]2O[C@]2(C)CCC[C@H](C)[C@H](O)[C@@H](C)C(=O)C(C)(C)[C@H](O)CC(=O)O1`, for which the viability is 27.5% (active).

Regarding `C/C(=C\c1csc(C)n1)[C@H]1C[C@@H]2O[C@@H]2CCC[C@H](C)[C@H](O)[C@@H](C)C(=O)C(C)(C)[C@H](O)CC(=O)O1`, the viability was 22% (active).

The same assay, now with this note: patient-derived ovarian cancer cells, CellTiter-Glo viability, 144 h; at 0.0195 µM; OCI-P5x cells; with rucaparib 20 µM; active compounds read low; 100% = cells with rucaparib alone.
For `CC(C)[C@@]12O[C@@H]1[C@@H]1O[C@]13[C@]1(O[C@@H]1C[C@@H]1C4=C(CC[C@@]13C)C(=O)OC4)[C@@H]2O`, the viability is 12.6% (active).

On to `C/C(=C\c1csc(C)n1)[C@H]1C[C@@H]2O[C@]2(C)CCC[C@H](C)[C@H](O)[C@@H](C)C(=O)C(C)(C)[C@H](O)CC(=O)O1`, for which the viability was 47.2% (active).

As for `C/C(=C\c1csc(C)n1)[C@H]1C[C@@H]2O[C@@H]2CCC[C@H](C)[C@H](O)[C@@H](C)C(=O)C(C)(C)[C@H](O)CC(=O)O1`, the viability is 53.1% (active).

The assay is the same for the next values; noted with them: patient-derived ovarian cancer cells, CellTiter-Glo viability, 144 h; at 0.0195 µM; OCI-P5x cells; without rucaparib; active compounds read low.
Regarding `CC(C)[C@@]12O[C@@H]1[C@@H]1O[C@]13[C@]1(O[C@@H]1C[C@@H]1C4=C(CC[C@@]13C)C(=O)OC4)[C@@H]2O`, the viability is 8.76% (active).

For the molecule `C/C(=C\c1csc(C)n1)[C@H]1C[C@@H]2O[C@]2(C)CCC[C@H](C)[C@H](O)[C@@H](C)C(=O)C(C)(C)[C@H](O)CC(=O)O1`, the viability is 16.3% (active).

With `C/C(=C\c1csc(C)n1)[C@H]1C[C@@H]2O[C@@H]2CCC[C@H](C)[C@H](O)[C@@H](C)C(=O)C(C)(C)[C@H](O)CC(=O)O1`, the viability was 17% (active).

Staying with this assay, now noted: patient-derived ovarian cancer cells, CellTiter-Glo viability, 144 h; at 0.0781 µM; OCI-C5x cells; with rucaparib 10 µM; active compounds read low; 100% = cells with rucaparib alone.
Turning to `CC(C)[C@@]12O[C@@H]1[C@@H]1O[C@]13[C@]1(O[C@@H]1C[C@@H]1C4=C(CC[C@@]13C)C(=O)OC4)[C@@H]2O`, the viability is 9.57% (active).

Turning to `C/C(=C\c1csc(C)n1)[C@H]1C[C@@H]2O[C@]2(C)CCC[C@H](C)[C@H](O)[C@@H](C)C(=O)C(C)(C)[C@H](O)CC(=O)O1`, the viability is 35.3% (active).

On to `C/C(=C\c1csc(C)n1)[C@H]1C[C@@H]2O[C@@H]2CCC[C@H](C)[C@H](O)[C@@H](C)C(=O)C(C)(C)[C@H](O)CC(=O)O1`, for which the viability was 29.4% (active).
